Hits are enriched below; roughly 3.7% of the tested compounds scored in any of these assays.
WRN helicase inh-1: blocks human WRN helicase; 360,000 tested, 0.46% active; Q14191; WRN helicase unwinding, fluorescent forked duplex, kinetic; Potency, µM (titrated, usually from 114 µM), inactives show at the highest dose activity change, negative = inhibition, actives largely listed as inhibitors; further: potency means the concentration at half of the fitted maximal effect; on the % scale 0 is the no-effect control and ±100 the full control effect; nearly all actives have a fitted effect of over 55% in size
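Kinetic fluorescence helicase assay: unwinding of a quenched forked DNA duplex (100 nM final) with 2 mM ATP final raises red fluorescence (525/598 nm). Compounds sat 15 min at room temperature with 20 nM WRN beforehand.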
VDR inh: vitamin D3 receptor (human) inhibition; VDR-SRC2-3 peptide fluorescence polarization, 2 h; Potency, µM, for the others: max response, negative = inhibition, hits mostly inhibitors; 400,000 tested, 0.93% active; AID 504847; further: potency means the concentration at half of the fitted maximal effect; on the % scale 0 is the no-effect control and ±100 the full control effect
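Signal is fluorescence polarization, reporting how far test compounds block the interaction of VDR with the SRC2-3 coregulator peptide after a 2 h room-temperature incubation.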
TCR activator: T cell receptor activation; primary human leukocytes, anti-CD3, IL-2 HTRF, 48 h; 330,000 tested, under 10 active; Potency, µM (highest dose often 9.22 µM), inactives show top-dose activation of IL-2 secretion, most hits filed as activators; further: % of control where 0% means no effect
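Using a-CD3 beads without co-stimulation, primary human leukocytes were exposed to compounds for 48 hr. An HTRF IL-2 kit measured the cytokine, with europium-to-d2 energy transfer producing emission at 665nm upon 320nm excitation.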
PI5P4K alpha inh: PI5P4K alpha (human) kinase inhibition | P48426 | PI5P4Kalpha enzyme, ADP-Glo luminescence, 60 min; active compounds read low | max response, % | 330,000 tested, 1.2% active | AID 652105; active means max response of -50% or lower; inconclusive means between -30% and -50%; inactive means -30% or higher; further: value at the top dose of about 77 µM; on the % scale 0 is the no-effect control and ±100 the full control effect
Target sequence (P48426 whole entry, looked up): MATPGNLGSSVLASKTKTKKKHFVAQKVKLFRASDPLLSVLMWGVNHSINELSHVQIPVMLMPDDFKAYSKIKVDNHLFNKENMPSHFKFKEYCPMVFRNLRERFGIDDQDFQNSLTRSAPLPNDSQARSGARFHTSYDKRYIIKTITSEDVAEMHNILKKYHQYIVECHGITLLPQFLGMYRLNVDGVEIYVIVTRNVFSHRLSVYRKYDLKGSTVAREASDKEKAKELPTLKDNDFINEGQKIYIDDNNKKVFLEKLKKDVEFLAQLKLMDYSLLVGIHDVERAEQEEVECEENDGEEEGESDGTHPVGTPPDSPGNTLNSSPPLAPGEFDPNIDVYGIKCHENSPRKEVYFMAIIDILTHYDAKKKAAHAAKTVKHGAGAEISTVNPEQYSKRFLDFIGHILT
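Compounds were pin-transferred onto PI5P4Kalpha and substrate in HEPES pH 7.4 buffer with EGTA, CHAPS and 5% DMSO. ATP (5 microM final) started the reaction, which ran 60 minutes at room temperature before ADP-Glo detection.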
FEN1 inh: human FEN1 inhibition. Recombinant FEN1 flap cleavage, fluorescence, 15 min. Potency, µM (doses to about 114 µM), for the others: at the highest dose activity change, negative = inhibition, actives largely listed as inhibitors. 390,000 tested, 0.35% active; further: potency means the concentration at half of the fitted maximal effect; on the % scale 0 is the no-effect control and ±100 the full control effect; nearly all actives have a fitted effect of over 65% in size
Target sequence (P39748 whole entry, looked up): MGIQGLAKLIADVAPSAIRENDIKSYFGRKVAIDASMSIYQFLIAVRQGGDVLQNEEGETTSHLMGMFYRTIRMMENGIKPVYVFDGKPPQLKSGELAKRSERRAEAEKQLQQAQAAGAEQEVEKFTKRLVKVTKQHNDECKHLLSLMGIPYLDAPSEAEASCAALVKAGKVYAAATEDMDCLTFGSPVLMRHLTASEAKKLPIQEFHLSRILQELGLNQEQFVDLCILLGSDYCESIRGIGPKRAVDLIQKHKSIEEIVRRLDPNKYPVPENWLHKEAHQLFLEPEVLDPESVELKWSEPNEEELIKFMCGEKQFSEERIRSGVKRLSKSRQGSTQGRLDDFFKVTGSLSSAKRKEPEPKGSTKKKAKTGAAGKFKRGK
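In this screen, 50 nM flap DNA substrate was added to 10 nM FEN1 pretreated with compound for 15 min at room temperature; cleavage was followed with reads at 0 and 15 min, and Hill fitting gave concentration–response parameters.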
PLK1 PBD inh: blocks phosphopeptide binding to human PLK1 polo-box domain; P53350; Plk1 PBD binding of FITC phosphopeptide, fluorescence polarization; Potency, µM, for the others: max response, negative = inhibition, usual class: inhibitors; 360,000 tested, 2.8% active; further: potency means the concentration at half of the fitted maximal effect; series mostly up to about 57 µM; on the % scale 0 is the no-effect control and ±100 the full control effect; nearly all actives have a fitted effect of over 65% in size
WRN helicase inh-2: WRN helicase inhibition, cherry-pick retest; shares compounds with WRN helicase inh-1; WRN helicase DNA unwinding, fluorescence kinetic; Potency, µM (top dose mostly 57.1 µM), inactives show at the top dose activity, negative = inhibition, usual class: inhibitors; 610 tested, 63% active; further: potency means the concentration at half of the fitted maximal effect; nearly all actives have a fitted effect of over 65% in size
TO displacement: DNA binding via thiazole orange displacement; AID 720499; thiazole orange DNA binding displacement, fluorescence; shares compounds with WRN helicase inh-1; Potency, µM (highest dose often 57.1 µM), inactives show at the top dose activity change, negative = inhibition, most hits filed as inhibitors; 610 tested, 10% active;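 further: drop in dye fluorescence marks compound binding to DNA; potency means the concentration at half of the fitted maximal effect; on the % scale 0 is the no-effect control and ±100 the full control effect; nearly all actives have a fitted effect of over 60% in size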
BLM counter: BLM helicase inhibition, WRN selectivity check | shares compounds with WRN helicase inh-1 | AID 720503 | Recombinant BLM helicase DNA unwinding, red fluorescence | Potency, µM (doses to about 57.1 µM), without a hit: at the highest dose activity change, negative = inhibition, actives largely listed as inhibitors | 610 tested, 60% active; further: potency means the concentration at half of the fitted maximal effect; nearly all actives have a fitted effect of over 60% in size
* hit, by the source's call; ? = inconclusive; · = no result shown; [ ] = dose if it differs, or a comment. Unless noted, the call rests on the fitted dose curve; in most records, active means well fitted curve in the direction sought with a large enough effect; inconclusive means small, poorly fitted or top-dose-only effect, or another doubt; inactive means no such curve, though single readings can be large; an effect the other way counts as inactive or inconclusive.

SMILES	WRN helicase inh-1	VDR inh	TCR activator	PI5P4K alpha inh	FEN1 inh	PLK1 PBD inh	WRN helicase inh-2	TO displacement	BLM counter
CCN(C(=O)c1cn(CC(C)C)c(=O)c2cc(OC)c(OC)cc12)c1cc(OC)ccc1OC	·	-11%	·	·	-6%	·	·	·	·
Cc1ccc(-c2nc3c(c(SCC(=O)Nc4cccc(C(=O)O)c4)n2)Cc2cccc(C)c2O3)cc1	·	6%	·	·	?	·	2.2µM*	2.7µM*	0.86µM*
O=C(Cc1cccc2ccccc12)NO	·	·	·	·	-2%	·	·	·	·
Cn1cccc1C(=O)NC(=O)CSc1cccc[n+]1[O-]	-6%	0%	-22%	-14	?	-9%	·	·	·
O=C1CCC(=O)N1c1ccc(-c2nc3sc4c(c3c(=O)o2)CCC4)cc1	-2%	11%	-3%	1	-2%	-22%	·	·	·
Cc1ccc(Nc2ccccc2)cc1	-5%	7%	-1%[46.1 µM]	0	7%	0%	·	·	·
O=C1C(=Cc2cn(-c3ccccc3)nc2-c2ccc(OCc3ccccc3)cc2)SC(=S)N1CCS(=O)(=O)O	25µM*	·	·	-65*	·	?	11µM*	-29%	6.8µM*
CC(=O)c1cccc(NC(=O)c2cnn3ccccc23)c1	6%	-8%	7%	?	10%	-9%	·	·	·
CC(C)COc1ccc(C(=O)NCC2(N3CCN(C)CC3)CCCCC2)cc1	·	-3%	·	·	20%	·	·	·	·
Cc1ccc(N2C(=O)CS(=O)C(c3ccccc3)C2=O)cc1C (stereo unspecified)	35µM*	?	6%	-26	?	1.5µM*	?	-11%	?
CC1(C)CC(=O)C(C(C2=C(O)CC(C)(C)CC2=O)c2cccs2)C(=O)C1 (stereo unspecified)	?	50µM*	4%	?	0%	4.7µM*	-8%	-7%	-6%
O=C(/C=C/c1cccs1)Nc1scc(-c2ccccc2)c1C(=O)O	32µM*	-7%	-3%	?	?	?	?	-16%	22µM*
Cc1ccc(NC2CCCN(C(=O)c3ccc4nccnc4c3)C2)cc1C (stereo unspecified)	-11%	-3%	-1%	2	-11%	-5%	·	·	·
COc1ccc(OC)c(/C=N/c2oc(-c3ccco3)c(-c3ccco3)c2C#N)c1	?	-5%	6%	-79*	-13%	-12%	22µM*	?	6.8µM*
COc1ccc(C(=O)c2cn(CC(=O)Nc3ccc4c(c3)OCCO4)c3ccc(OC)cc3c2=O)cc1	·	-14%	·	·	40µM*	·	12µM*	7.6µM*	7.6µM*
O=S(=O)(Cc1ccccc1)N(O)c1ccccc1	?	40µM*	3%	-17	-21%	?	1%	-7%	0%
COc1ccc(NC(=S)c2ccncc2)cc1	8%	-20%	-1%[46.1 µM]	6	-2%	-6%	·	·	·
COc1ccc(CN(C#N)c2nc(SC)nc(N(C)C)n2)cc1	100µM*	5%	0%	14	?	0%	-7%	-9%	-9%
Oc1ccc(C2CNCCc3c2cc(O)c(O)c3Cl)cc1 (stereo unspecified)	?	2%	4%	5	9%	-19%	19µM*	-1%	24µM*
O=C(COc1ccc(/C=N/NC(=O)c2ccccc2O)cc1)Nc1ccc([N+](=O)[O-])cc1	17µM*	-23%	2%[46.1 µM]	0	3%	21µM*	11µM*	?	4.8µM*
COc1cc(N=Nc2cccc(S(N)(=O)=O)c2)c2ccccc2c1N	?	-2%	-3%	-29	45µM*	-5%	?	?	?
CCN1CCC(O)(/C=C/c2ccc(C(C)C)cc2)C(C(=O)/C=C/c2ccc(C(C)C)cc2)C1 (stereo unspecified)	16µM*	40µM*	1%	-1	-25%	-29%	-28%	-30%	?
CC(=O)N(C)Cc1ccc(C(=O)CSc2nnc(C3CC3)n2C2CC2)cc1	7%	-20%	1%	-18	-2%	-9%	·	·	·
CSc1nc(Oc2ccc(F)cc2F)cc(C(F)(F)F)n1	-15%	14%	-2%	23	-3%	-4%	·	·	·
CN1CCc2nc(SCC(=O)Nc3ccc(OC(F)(F)F)cc3)c(C#N)c(-c3cccs3)c2C1	?	?	-6%[46.1 µM]	-20	-1%	?	19µM*	3.4µM*	24µM*
SMILES	WRN helicase inh-1	VDR inh	TCR activator	PI5P4K alpha inh	FEN1 inh	PLK1 PBD inh	WRN helicase inh-2	TO displacement	BLM counter
NC(=O)C1=CN(C2OC(COP(=O)(O)OP(=O)(O)OC[C@H]3O[C@@H](n4cnc5c(N)ncnc54)[C@H](OP(=O)(O)O)[C@@H]3O)C(O)C2O)C=CC1 (stereo partly specified)	·	8%	·	·	·	·	·	·	·
COc1cc(/C=N/Nc2nncn2N)ccc1OCc1c(C)no[n+]1[O-]	-2%[11.6 µM]	1%	6%	-2	-10%	2%	·	·	·
CCOc1ccccc1/C=C\c1nc(O)c([N+](=O)[O-])c(=O)[nH]1	-22%[57.1 µM]	?	-2%	?	0%	0%	·	·	·
N=C1/C(=C\c2ccc(Br)o2)C(=O)N=C2SC(CC(=O)N3CCOCC3)=NN12	35µM*	-10%	-4%	?	?	-28%	?	-10%	?
COc1cc(C)c2sc3ccccc3c(=O)c2c1NCCN(C)C	35µM*	·	·	-9	·	-1%	?	17µM*	?
O=C1c2oc3ccc(F)cc3c(=O)c2C(c2cccc([N+](=O)[O-])c2)N1CCCN1CCOCC1 (stereo unspecified)	·	18%	·	·	-8%	·	·	·	·
CC(C)c1ccc(NC(=O)CSC2=Nc3ccccc3C3=NC(CC(=O)NCc4ccco4)C(=O)N23)cc1 (stereo unspecified)	·	-3%	·	·	-17%	·	·	·	·
Cc1csc(NC(=O)CN2C(=O)c3ccccc3S2(=O)=O)n1	-1%	2%	2%	-5	17%	-9%	·	·	·
COc1cc(/C=N/Nc2nc(Nc3ccccc3)nc(-n3nc(C)cc3C)n2)cc(OC)c1OC	?	2%	-8%	-8	-9%	0%	6.8µM*	78%	2.7µM*
Cc1cccc(-c2nc3ccccc3c(=O)n2N)c1	0%	11%	-5%	1	17%	?	·	·	·
C/C(N)=C(/C#N)C(=O)CSc1nnc(Nc2cccc(C)c2)s1	?	-16%	-4%	-50*	?	-9%	-26%	-6%	?
Cc1ccc(CN2CCN(C3CCN(C(=O)Nc4ccccc4C(F)(F)F)CC3)C(=O)C2=O)cc1	·	14%	·	·	-3%	·	·	·	·
NC(=O)CCCCn1ccc(NC(N)=NCC(F)(F)F)n1	·	-22%	·	·	·	·	·	·	·
CCOC(=O)c1c(C)[nH]c(C)c1S(=O)(=O)NCC(=O)Nc1cccc(Cl)c1	·	11%	·	·	-4%	·	·	·	·

From PubChem BioAssay
